Test results from the supplement of paper PMC10849652.
About 7,900 targets were measured; listed, in parts, are those with a hit and a random draw of the rest. About 0.6% of all pairs of compound and target were hits. Unmarked numbers belong to inactive results.

Assays:
Assay in all cases: log2 fold change, soluble protein after heating vs DMSO (PISA); higher = thermal stabilisation; K562 cells, 10 uM, 30 min; active = over 0.2 and 3.5 SD of the protein, either way, in both replicates (recomputed)
crizotinib = compound: C[C@@H](Oc1cc(-c2cnn(C3CCNCC3)c2)cnc1N)c1c(Cl)ccc(F)c1Cl [crizotinib]
Summary of the method: (§1)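 Soluble protein was defined as the supernatant after 21,000xg for 90 min. It came from K562 cells at 2×10^6 cells/mL given 10 μM compound for 30 min, heated in aliquots for 3 min across 48°C-58°C, pooled, and extracted in PBS with 0.5% NP-40 at 4°C, and was quantified by TMTpro 16plex LC-MS/MS with equalised channel sums. Thermal stability against control samples, from duplicates, is reported as log2 fold change.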

[1] = compound: C[C@@H]1COCCN1C2=NC(=NC(=C2)C3(CC3)S(=O)(=O)C)C4=C5C=CNC5=CC=C4
Summary of the method: as §1

duvelisib = compound: C[C@H](Nc1ncnc2nc[nH]c12)c1cc2cccc(Cl)c2c(=O)n1-c1ccccc1 [duvelisib]
Summary of the method: as §1

gandotinib = compound: Cc1cc(Nc2cc(CN3CCOCC3)c3nc(C)c(Cc4ccc(Cl)cc4F)n3n2)n[nH]1 [gandotinib]
Summary of the method: as §1

tozasertib = compound: Cc1cc(Nc2cc(N3CCN(C)CC3)nc(Sc3ccc(NC(=O)C4CC4)cc3)n2)n[nH]1 [tozasertib]
Summary of the method: as §1

[2] = compound: Cc1cc(SCc2sc(-c3ccc(C(F)(F)F)cc3)nc2C)ccc1OCC(=O)O
Summary of the method: as §1

doramapimod = compound: Cc1ccc(-n2nc(C(C)(C)C)cc2NC(=O)Nc2ccc(OCCN3CCOCC3)c3ccccc23)cc1 [doramapimod]
Summary of the method: as §1

ispinesib = compound: Cc1ccc(C(=O)N(CCCN)[C@@H](c2nc3cc(Cl)ccc3c(=O)n2Cc2ccccc2)C(C)C)cc1 [ispinesib]
Summary of the method: as §1

[3] = compound: C[C@H](C1=CC=C(C=C1)C(=O)NC2=C3C=CNC3=NC=C2)N
Summary of the method: as §1

[4] = compound: CS(=O)(=O)c1ccc(-c2cnc(N)c(C(=O)Nc3ccccc3)n2)cc1
Summary of the method: as §1

Chain of UniProt Q5THK1 (Q5THK1 whole entry, looked up): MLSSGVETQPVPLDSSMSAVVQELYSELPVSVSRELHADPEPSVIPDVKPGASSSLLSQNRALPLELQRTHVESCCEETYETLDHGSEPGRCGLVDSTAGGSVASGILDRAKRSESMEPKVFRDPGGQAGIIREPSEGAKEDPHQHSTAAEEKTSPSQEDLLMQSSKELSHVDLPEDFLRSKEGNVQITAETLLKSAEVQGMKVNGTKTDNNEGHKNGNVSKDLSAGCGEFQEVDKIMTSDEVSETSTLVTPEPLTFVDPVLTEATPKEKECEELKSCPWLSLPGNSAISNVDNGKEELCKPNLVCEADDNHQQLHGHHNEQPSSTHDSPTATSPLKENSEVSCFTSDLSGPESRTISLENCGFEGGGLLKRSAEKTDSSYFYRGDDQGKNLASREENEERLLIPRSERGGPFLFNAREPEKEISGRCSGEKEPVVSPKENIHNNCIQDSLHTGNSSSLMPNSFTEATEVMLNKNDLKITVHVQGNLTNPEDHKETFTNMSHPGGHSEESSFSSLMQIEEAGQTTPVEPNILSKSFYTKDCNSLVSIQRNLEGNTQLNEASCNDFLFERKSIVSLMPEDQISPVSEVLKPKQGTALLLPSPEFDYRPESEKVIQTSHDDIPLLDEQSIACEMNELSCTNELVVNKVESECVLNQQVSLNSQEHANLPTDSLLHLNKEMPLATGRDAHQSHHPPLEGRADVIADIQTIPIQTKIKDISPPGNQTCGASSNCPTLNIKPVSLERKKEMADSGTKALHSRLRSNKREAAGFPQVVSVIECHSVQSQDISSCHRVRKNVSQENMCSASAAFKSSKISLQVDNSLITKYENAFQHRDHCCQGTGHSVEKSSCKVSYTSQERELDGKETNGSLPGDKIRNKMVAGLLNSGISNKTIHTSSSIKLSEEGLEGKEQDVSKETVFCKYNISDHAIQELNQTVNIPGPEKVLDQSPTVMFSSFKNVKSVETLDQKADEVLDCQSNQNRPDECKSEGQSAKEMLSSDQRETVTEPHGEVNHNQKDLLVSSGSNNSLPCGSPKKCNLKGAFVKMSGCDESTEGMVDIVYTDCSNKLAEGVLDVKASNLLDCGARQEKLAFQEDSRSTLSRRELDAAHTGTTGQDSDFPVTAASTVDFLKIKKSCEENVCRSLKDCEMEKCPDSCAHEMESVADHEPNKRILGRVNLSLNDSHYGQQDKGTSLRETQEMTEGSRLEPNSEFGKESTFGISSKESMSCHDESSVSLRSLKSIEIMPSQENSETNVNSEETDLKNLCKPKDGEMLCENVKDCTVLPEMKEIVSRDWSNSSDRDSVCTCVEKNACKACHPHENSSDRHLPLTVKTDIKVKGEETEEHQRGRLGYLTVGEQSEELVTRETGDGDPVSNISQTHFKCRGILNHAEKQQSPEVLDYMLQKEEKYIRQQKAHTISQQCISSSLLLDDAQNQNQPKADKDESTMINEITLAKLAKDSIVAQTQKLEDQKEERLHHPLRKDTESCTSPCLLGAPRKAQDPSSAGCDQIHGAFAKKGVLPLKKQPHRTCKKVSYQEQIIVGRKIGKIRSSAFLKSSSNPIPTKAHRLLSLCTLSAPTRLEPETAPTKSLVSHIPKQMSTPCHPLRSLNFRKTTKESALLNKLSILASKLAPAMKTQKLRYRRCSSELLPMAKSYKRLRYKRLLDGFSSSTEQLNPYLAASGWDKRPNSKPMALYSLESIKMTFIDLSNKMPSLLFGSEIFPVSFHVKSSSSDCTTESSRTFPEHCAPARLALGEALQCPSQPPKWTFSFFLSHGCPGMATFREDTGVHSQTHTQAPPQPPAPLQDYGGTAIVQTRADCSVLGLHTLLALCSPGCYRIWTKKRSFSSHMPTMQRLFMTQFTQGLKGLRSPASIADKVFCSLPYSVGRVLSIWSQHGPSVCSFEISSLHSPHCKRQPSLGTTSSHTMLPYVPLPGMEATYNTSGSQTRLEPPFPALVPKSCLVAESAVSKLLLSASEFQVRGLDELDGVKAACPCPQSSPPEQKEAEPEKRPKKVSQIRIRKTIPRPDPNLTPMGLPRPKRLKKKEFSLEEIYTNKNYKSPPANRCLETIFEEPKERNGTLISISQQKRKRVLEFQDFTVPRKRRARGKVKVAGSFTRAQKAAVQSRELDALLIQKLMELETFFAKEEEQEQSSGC
Chain of UniProt Q9UHX1 (Q9UHX1 whole entry, looked up): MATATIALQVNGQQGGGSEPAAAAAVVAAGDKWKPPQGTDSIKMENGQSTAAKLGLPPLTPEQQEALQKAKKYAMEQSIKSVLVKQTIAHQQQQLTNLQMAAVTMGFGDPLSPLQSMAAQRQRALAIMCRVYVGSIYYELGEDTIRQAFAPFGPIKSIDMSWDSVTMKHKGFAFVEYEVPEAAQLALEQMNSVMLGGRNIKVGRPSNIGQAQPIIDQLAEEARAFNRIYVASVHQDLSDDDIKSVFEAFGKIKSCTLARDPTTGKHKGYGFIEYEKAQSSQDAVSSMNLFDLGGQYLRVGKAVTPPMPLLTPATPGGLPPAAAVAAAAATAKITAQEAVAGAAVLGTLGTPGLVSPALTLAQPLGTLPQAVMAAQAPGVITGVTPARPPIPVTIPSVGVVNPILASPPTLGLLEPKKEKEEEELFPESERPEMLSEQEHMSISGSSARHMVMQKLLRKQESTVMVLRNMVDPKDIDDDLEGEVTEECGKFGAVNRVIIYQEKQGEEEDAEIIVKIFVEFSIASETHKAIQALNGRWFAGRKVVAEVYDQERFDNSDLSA
Chain of UniProt Q8TCG2 (Q8TCG2 whole entry, looked up): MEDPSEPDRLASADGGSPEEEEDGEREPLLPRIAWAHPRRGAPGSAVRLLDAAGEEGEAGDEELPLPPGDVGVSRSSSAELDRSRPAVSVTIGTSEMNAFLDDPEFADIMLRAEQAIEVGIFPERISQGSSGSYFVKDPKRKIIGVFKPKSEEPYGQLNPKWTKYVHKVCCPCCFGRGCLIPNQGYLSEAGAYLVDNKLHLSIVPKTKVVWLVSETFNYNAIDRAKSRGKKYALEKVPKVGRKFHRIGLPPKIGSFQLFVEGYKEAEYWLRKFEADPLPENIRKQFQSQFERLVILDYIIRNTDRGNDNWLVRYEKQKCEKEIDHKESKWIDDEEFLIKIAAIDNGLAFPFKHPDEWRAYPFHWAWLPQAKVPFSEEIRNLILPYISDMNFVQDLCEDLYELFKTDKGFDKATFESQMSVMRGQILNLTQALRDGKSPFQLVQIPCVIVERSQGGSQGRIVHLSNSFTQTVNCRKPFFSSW
Chain of UniProt Q15173 (Q15173 whole entry, looked up): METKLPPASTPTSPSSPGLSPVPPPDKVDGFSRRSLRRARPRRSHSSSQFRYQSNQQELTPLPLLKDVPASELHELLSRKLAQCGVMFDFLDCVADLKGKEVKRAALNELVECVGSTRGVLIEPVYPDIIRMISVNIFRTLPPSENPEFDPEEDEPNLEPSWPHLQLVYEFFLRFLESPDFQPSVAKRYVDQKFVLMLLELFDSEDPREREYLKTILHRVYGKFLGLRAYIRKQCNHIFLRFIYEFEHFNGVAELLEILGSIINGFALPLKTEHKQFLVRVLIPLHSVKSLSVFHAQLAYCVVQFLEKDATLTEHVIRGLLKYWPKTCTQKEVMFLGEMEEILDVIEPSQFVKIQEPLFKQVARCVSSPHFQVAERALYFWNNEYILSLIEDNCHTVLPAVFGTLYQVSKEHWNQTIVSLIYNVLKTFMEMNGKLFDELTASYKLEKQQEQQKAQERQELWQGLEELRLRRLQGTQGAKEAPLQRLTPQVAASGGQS
Chain of UniProt Q14289 (Q14289 whole entry, looked up): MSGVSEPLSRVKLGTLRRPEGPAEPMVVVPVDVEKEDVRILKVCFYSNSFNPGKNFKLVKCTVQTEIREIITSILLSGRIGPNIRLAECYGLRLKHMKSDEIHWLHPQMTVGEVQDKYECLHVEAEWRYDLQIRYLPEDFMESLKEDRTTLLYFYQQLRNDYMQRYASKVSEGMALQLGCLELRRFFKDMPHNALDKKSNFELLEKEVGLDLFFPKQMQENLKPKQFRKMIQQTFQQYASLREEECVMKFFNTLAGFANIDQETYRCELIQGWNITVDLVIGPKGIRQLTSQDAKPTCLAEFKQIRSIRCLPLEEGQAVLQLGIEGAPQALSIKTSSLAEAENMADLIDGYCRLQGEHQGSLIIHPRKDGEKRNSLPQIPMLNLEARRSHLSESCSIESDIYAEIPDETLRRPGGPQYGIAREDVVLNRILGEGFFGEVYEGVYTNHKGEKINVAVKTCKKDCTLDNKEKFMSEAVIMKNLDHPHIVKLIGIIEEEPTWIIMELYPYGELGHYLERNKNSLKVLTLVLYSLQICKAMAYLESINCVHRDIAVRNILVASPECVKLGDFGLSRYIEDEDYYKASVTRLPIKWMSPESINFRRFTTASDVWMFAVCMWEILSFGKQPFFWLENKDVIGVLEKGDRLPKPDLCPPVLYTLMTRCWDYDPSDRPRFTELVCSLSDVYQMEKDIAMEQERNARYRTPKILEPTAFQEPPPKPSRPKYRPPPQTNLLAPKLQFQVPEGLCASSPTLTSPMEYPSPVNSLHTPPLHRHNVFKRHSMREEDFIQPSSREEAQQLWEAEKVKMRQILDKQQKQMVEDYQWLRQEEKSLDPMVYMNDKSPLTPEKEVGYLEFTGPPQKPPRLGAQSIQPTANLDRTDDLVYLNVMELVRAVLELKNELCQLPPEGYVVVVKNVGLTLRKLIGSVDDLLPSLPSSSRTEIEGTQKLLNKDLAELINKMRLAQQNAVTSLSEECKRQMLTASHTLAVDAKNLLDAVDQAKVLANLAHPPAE
Chain of UniProt P41247 (P41247 whole entry, looked up): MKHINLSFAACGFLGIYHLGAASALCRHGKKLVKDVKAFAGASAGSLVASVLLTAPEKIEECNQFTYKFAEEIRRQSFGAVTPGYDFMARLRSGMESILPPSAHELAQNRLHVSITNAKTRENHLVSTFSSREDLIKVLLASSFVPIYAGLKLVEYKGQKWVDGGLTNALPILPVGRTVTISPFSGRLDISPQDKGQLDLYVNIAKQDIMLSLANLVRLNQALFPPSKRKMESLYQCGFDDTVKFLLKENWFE

| Target | log2 fold change (crizotinib) | log2 fold change [1] | log2 fold change (duvelisib) | log2 fold change (gandotinib) | log2 fold change (tozasertib) | log2 fold change [2] | log2 fold change (doramapimod) | log2 fold change (ispinesib) | log2 fold change [3] | log2 fold change [4] |
| --- | --- | --- | --- | --- | --- | --- | --- | --- | --- | --- |
| PIAS4 (UniProt Q8N2W9) | -0.178 | 0.047 | 0.036 | -0.013 | -0.009 | 0.021 | 0.061 | -0.278 |  |  |
| PUF60 isoform 2 (UniProt Q9UHX1) |  |  | 0.163 |  | 0.193 | 0.04 |  | 0.173 | -0.591 |  |
| PRKD3 (UniProt O94806) | -0.292 |  | 0.033 | 0.092 |  | 0.039 | -0.088 | -0.237 | -0.189 | -0.132 |
| PI4K2B (UniProt Q8TCG2) | -0.184 |  | 0.132 | -0.045 | -0.168 | -0.016 | 0.01 | -0.355 (active) | 0.118 | 0.06 |
| PLCXD1 (UniProt Q9NUJ7) |  |  |  |  |  |  |  | -0.145 |  |  |
| PSMA3 (UniProt G3V4X5) | -0.277 |  |  |  |  |  | 0.149 | -0.081 |  |  |
| PRR14L (UniProt Q5THK1) |  |  |  | -0.084 | -0.247 |  |  |  | -0.072 |  |
| PPP2R5B (UniProt Q15173) |  |  | 0.16 | -0.277 |  | -0.002 |  |  |  |  |
| PIM1 isoform 2 (UniProt P11309) |  |  |  | -0.084 |  |  |  |  |  |  |
| PNPLA4 (UniProt P41247) | -0.651 (active) |  | -0.095 |  | -0.005 | 0.117 | 0.895 (active) | -0.093 | 0.559 | 0.319 |
| PTK2B (UniProt Q14289) |  | -0.03 | 0.182 | -0.03 | -0.067 | 0.016 |  | -0.233 | 0.234 | -0.029 |
| PDE4DIP (UniProt E9PS60) | -0.225 |  |  |  |  |  | 0.102 |  | 0.212 |  |
| POLR2E (UniProt P19388) | 0.112 | -0.027 | -0.001 | 0.157 | 0.02 | 0.089 | -0.078 | -0.058 | 0.14 |  |
| PSMD8 (UniProt K7EK21) |  |  |  |  |  |  |  |  | 0.485 |  |
| PSMC3 (UniProt E9PLG2) | 0.168 | 0.101 | 0.245 |  | -0.288 | -0.101 | -0.058 |  |  | 0.206 |
